# Laboratory results published in ChEMBL document CHEMBL3988442, “University of Dundee, Small-Polar-MMV Screening Library” (2021).
# Out of some 48,000 compounds screened, about 13,000 (27%) showed an effect of 50% or more. This is one part of the list.
# Tested on: Wolbachia pipientis
# Assay: Anti-Wolbachia Cell-Based Screen
# Assay type: functional
# Parameters: scale not given: in the data most compounds retested in dose-response had high values
# Details: 5 µM
row,Compound,Percent Effect
1,COc1cccc(S(=O)(=O)N2C[C@H](OC)[C@]3(CCCO3)C2)c1,151.5%
2,Cc1cc(C(=O)NCCN2CCCCCC2)nn1C(C)(C)C,99.33%
3,CCOc1cccc(NS(=O)(=O)c2cc(C)c(C(=O)O)s2)c1,-3.705%
4,c1ccc(C(Cn2cccn2)Nc2cnccn2)cc1 (stereo not drawn),93.79%
5,O=C(NCc1ccc(CN2CCCC2)cc1)NCc1ccon1,-9.348%
6,CO[C@@H]1CCN(C(=O)c2cnoc2C)[C@H]1Cc1ccccc1,-17.67%
7,CCCS(=O)(=O)N1C[C@@H]2CN(Cc3ccco3)CCO[C@@H]2C1.O=C(O)C(F)(F)F,4.107%
8,COCCOc1ncccc1C(=O)N1CCCn2ncnc21,-1.947%
9,Cc1nc(-c2ccccc2)sc1CSCCS(C)(=O)=O,5.255%
10,CN(C)C(=O)COc1ccccc1CNC1CCc2ncnn2C1 (stereo not drawn),-0.6489%
11,CN(Cc1ccc2nsnc2c1)CC1(O)CNCCOC1 (stereo not drawn),-20.02%
12,Cc1cc(C)n(CC2CN(CC(=O)NC(C3CC3)C3CC3)CCO2)n1 (stereo not drawn),97.21%
13,CC(C)C(=O)NS(=O)(=O)c1ccc2c(c1)N(C)CCC2,-5.146%
14,O=C(C1CCCO1)N1CCC(Cn2cc(C3CCCC3)nn2)CC1 (stereo not drawn),-6.289%
15,CC1CS(=O)(=O)CCN1Cc1ccccc1OCC(F)(F)F (stereo not drawn),-0.5987%
16,CN(C)C(=O)CO[C@@H]1CC[C@H]2[C@H]1OCCN2c1ncccn1.O=C(O)C(F)(F)F,-13.26%
17,COc1ccc(CN2CCC3(CC(Nc4ccncn4)C3)C2)c(OC)c1 (stereo not drawn),2.421%
18,CCCn1ncc(-c2ccnc(NC3CCSC3)n2)c1C (stereo not drawn),-13.99%
19,Cc1cc(CCC(=O)Nc2nncs2)nc(C2CCCN2)n1.Cl (stereo not drawn),92.36%
20,CCS(=O)(=O)N1CCC(CSc2ccccc2)C1 (stereo not drawn),-7.795%
21,O=C1O[C@@H]2CN(c3ccncc3)C[C@@H]2N1CCCc1ccc(F)cc1,-4.206%
22,CC(C)Nc1ncc(CN2C[C@@H](CN3CCC(O)CC3)[C@@H](CO)C2)cn1,-6.538%
23,Cc1cccc(NC(=O)N2CCC3(CCC(C(=O)N(C)C)O3)CC2)c1 (stereo not drawn),100.6%
24,CCCOCC(=O)N1CCC2(CC1)c1nc[nH]c1CCN2S(C)(=O)=O,-9.401%
25,CC(C)(C)OC(=O)NCC1CCCCN1Cc1cccnc1 (stereo not drawn),4.728%
26,COc1ccc(CN2C[C@@H]3OCC(=O)N(CC(N)=O)[C@@H]3C2)cc1,-8.877%

row,Compound,Percent Effect
1,COCCC(=O)N1CCc2nc(N3CCOCC3)nc(NC(C)C)c2C1,-19.12%
2,COCCNc1ccc(CNC(=O)C2COc3ccccc32)cc1 (stereo not drawn),-1.749%
3,Fc1cnc(N2CCn3cc(CNc4ccccn4)nc3C2)nc1.O=C(O)C(F)(F)F.O=C(O)C(F)(F)F,-14.44%
4,CCNC(=O)Nc1c(C)cnn1Cc1cc(F)ccc1F,-3.451%
5,O=C(CSCc1ccccn1)NCC1CCN(C2CC2)C1 (stereo not drawn),21.4%
6,COC(=O)c1cccc(C(=O)N(C)Cc2cccc(F)c2)c1,85.67%
7,CCOCCCNC(=O)c1nc2c(s1)CCCN2c1ccc(C)nn1.O=C(O)C(F)(F)F,-5.598%
8,O=S(=O)(c1ccc(Cl)s1)N1CCCn2ncnc21,95.01%
9,Cc1ccc(CN2CCOC(C)(c3cnn(C)c3)C2)cc1 (stereo not drawn),-10.42%
10,CCn1c(CN(C)C(C)CSC)nc2c(F)cccc21 (stereo not drawn),-3.593%
11,Cn1c(CS(=O)(=O)Cc2ccc(Cl)cc2)cc(=O)n(C)c1=O,5.826%
12,CCc1nnc(CN(C)c2nccc(N3CCCC(O)C3)n2)o1 (stereo not drawn),80.06%
13,O=C(O)C(F)(F)F.O=C1C[C@H]2[C@@H](CCN2C(=O)c2ccccc2)N1CCN1CCOCC1,-5.805%
14,Fc1ccc(-c2nnc(CN3CCCC3Cn3cncn3)o2)cc1 (stereo not drawn),-1.304%
15,COCC(=O)N1CCN(Cc2coc(-c3cccc(F)c3)n2)CC1,-10.41%
16,CC(C)COCC(C)NC(=O)NCc1cccc(-n2cncn2)c1 (stereo not drawn),11.71%
17,COC[C@@H]1CC[C@H]2[C@H](CCN2S(=O)(=O)c2cccc(C)c2)O1,4.659%
18,Cc1cc(NC(=O)c2ccc(N3CCOCC3)cc2)[nH]n1,-12.35%
19,CCn1ncc2c1CCCC2NCc1ccc(C)s1 (stereo not drawn),-6.275%
20,CN(C)CC(=O)N1CCc2sc(C(=O)N3CCOCC3)cc21,66.53%
21,CCNC(=O)CN(CC)C(=O)c1csc(Cc2ccccc2F)n1,97.94%
22,CN(C)C(=O)c1cc2c(nc1NCC1CC1)CCN(CC1CC1)CC2,87.77%
23,CCc1ccc2nc(C)cc(C(=O)NC[C@@H]3CCNC[C@H]3O)c2c1,-0.4588%
24,Fc1cnc(N2C[C@@H](OCC3CCOCC3)[C@H]3OCCC[C@H]32)nc1.O=C(O)C(F)(F)F,83.11%
25,CSCc1ccc(CNCCN2CCOCC2)o1,-4.251%
26,NCC1CN(c2nc(-c3cccnc3)nc3c2CCNCC3)CCO1 (stereo not drawn),-59.49%

row,Compound,Percent Effect
1,CC(=O)NCC(=O)N1CCC(c2cncc(Oc3cccnc3)n2)CC1,94.92%
2,Cc1csc2cc(C(=O)NC3CCCC3)cnc12,127%
3,CC(C(=O)Nc1ccc(N2CCCC2)nc1)n1cccn1 (stereo not drawn),93.36%
4,O=C(NCc1ccco1)[C@@H]1CC[C@@H]2[C@@H](CCN2Cc2ccc(F)cc2)O1.O=C(O)C(F)(F)F,-0.4343%
5,Cc1ccc(C2=CCN(C(=O)C3CCN(C)C(=O)C3)CC2)cc1 (stereo not drawn),92.67%
6,O=C([C@H]1CCCO1)N1CCN(Cc2cccnc2)c2ncccc2C1,109.6%
7,Cc1ccc(OCC(O)CN(C)CC(=O)NC(C)C)c(C)c1 (stereo not drawn),0.9379%
8,CN(Cc1ccc(C#N)cc1)C(=O)c1ccnc(OC2CCC2)c1,-4.84%
9,O=C(NCc1cnn2ccccc12)NC1CCCC1,-4.156%
10,COC(=O)CCNC(=O)c1ccc(NC(=O)N(C)CC(C)C)cc1,21.34%
11,CCOc1ccc(C(=O)NCCCNc2ncccn2)cc1,-0.3981%
12,Cc1[nH]c2c(C)ccc(C)c2c1CC(=O)NCCNc1cccnc1,0.5336%
13,Cc1ccc([C@@H]2CN(C(=O)c3csc(C)n3)C[C@H]2NC(=O)C2CC2)cc1,-2.75%
14,c1cncc(CN2CCCCC2c2ccc(Nc3cnccn3)nc2)c1 (stereo not drawn),73.84%
15,O=C(c1cocn1)N1CCC2(CC1)CC(OCC1CC1)CO2 (stereo not drawn),7.124%
16,Cc1cc(C)n(C2CN(C(=O)Cn3c(=O)c(C)nc4ccccc43)C2)n1,-1.32%
17,CCc1ccccc1OC1CN(C(=O)c2ccsc2)C1,-5.309%
18,CC(C)Nc1ncnc2c1CCN(c1cc(C(F)(F)F)ncn1)CC2,-0.2205%
19,CC1CCN(C)c2ccccc2N1C(=O)c1ccc(=O)n(C)c1 (stereo not drawn),-5.744%
20,O=S(=O)(Nc1c(F)cccc1N1CCCC1)c1cncc(F)c1,-6.105%
21,CNC(=O)[C@@H]1C[C@H]2CN(C(=O)c3ccco3)C[C@H]2N1C(C)C.O=C(O)C(F)(F)F,99.89%
22,CCn1cc(NC(=O)NCCc2ccc3c(c2)OCCO3)cn1,126.5%
23,CCc1nsc(N2CCN(Cc3ccno3)CC2)n1,-4.168%
24,CN(C)c1ncc(I)c(C2CCCCN2C)n1 (stereo not drawn),140.6%
25,Oc1cccc(CN2C[C@H]3CC[C@@H]2CN(Cc2ccc(F)cc2)C3)c1,7.382%
26,COc1ccc(CN2C[C@@H]3CC[C@H](C2)N(Cc2snnc2C)C3)cc1,-1.178%

row,Compound,Percent Effect
1,O=C(C[C@@H]1COC[C@H]2CN(C3CCCC3)C[C@@H]12)N1CCCCO1.O=C(O)C(F)(F)F,2.72%
2,CCOCC1CCN(C(=O)Nc2ccc3c(c2)CCCO3)C1 (stereo not drawn),-8.757%
3,CCOCCN1Cc2ncn(C)c2C(COCC2CCOCC2)C1.O=C(O)C(F)(F)F.O=C(O)C(F)(F)F (stereo not drawn),-3.886%
4,O=C1COc2c(cccc2C(=O)N2CCCCC2Cn2cccn2)N1 (stereo not drawn),-1.784%
5,CC(C)OCc1cccc(NC(=O)N(C)Cc2ncnn2C)c1,-5.342%
6,CCCNC(=O)Nc1ccn(CCCOC)n1,-11.06%
7,Cn1cc(-c2csc(CN3CCOCC3)n2)cn1,-11.66%
8,CC(C)(C)n1ncc2c(=O)[nH]c(NC3CC=CC3)nc21,3.92%
9,Cc1nc(O)cc(C2CCN(Cc3cccc(F)c3F)C2)n1.O=C(O)CC(O)(CC(=O)O)C(=O)O (stereo not drawn),-5.944%
10,CC(C)C(=O)N1CCC([C@@H]2C[C@H](C(F)F)n3ncnc3N2)CC1,105.2%
11,COCc1nc(CNc2cccc(-c3nc(C)c(C)o3)c2)cs1,-0.1423%
12,CCC1CCCCN1C(=O)Cn1nc(-c2cc(C)oc2C)cc(N)c1=O (stereo not drawn),172.7%
13,CNS(=O)(=O)Cc1ccc(CNc2cncc(-n3cccn3)n2)cc1,3.239%
14,CCc1nc(CC(=O)NCC2(C(N)=O)CCOCC2)cs1,13.26%
15,CC(C)c1nnc2n1CCN(C(=O)c1ccc(Cn3cccc3)cc1)C2,-2.793%
16,CCC(O)CN(Cc1ccccc1)S(=O)(=O)c1cnc(C)s1 (stereo not drawn),-9.422%
17,CCc1ccc(CN2CCC3(CCCN(C(=O)c4cnccn4)C3)C2)o1.O=C(O)C(F)(F)F (stereo not drawn),23.64%
18,Cn1cc(CN2CCC(c3[nH]ncc3S(C)(=O)=O)C2)cn1 (stereo not drawn),89.03%
19,Cc1ccc(CN(C)C(=O)c2cc3c(c(S(N)(=O)=O)c2)CCC3)o1,-13.85%
20,NC(=O)c1cccc(C(=O)N2CCCC(n3ccnc3)C2)c1 (stereo not drawn),111.9%
21,CCOc1ncccc1C(=O)N(C)C1CCN(c2ccccn2)CC1,144.5%
22,Cc1ccc(CNC(=O)NCC(=O)N2CCCC2)c(N2CCCC2)c1,-13.16%
23,Cc1ncsc1C(=O)N1CC[C@@H]2[C@@H](CC1)OCCN2c1cccnc1,-15.36%
24,O=C(c1n[nH]c2c1CCN(Cc1nccs1)C2)N1CCOCC1,14.04%
25,CC(C)(CNC(=O)CCOc1cccc(F)c1)C(N)=O,-11.69%
